# Screens from PubChem BioAssay.
# Dicer inh – inhibitors of Dicer pre-microRNA processing, primary screen, biochemical, cat-ELCCA, chemiluminescence | Endoribonuclease Dicer (Homo sapiens), Q9UPY3 | cat-ELCCA pre-miR-21 Dicer processing; stronger effect = higher value | z-score at 25 µM | hit rate 6% among 47,000 | AID 1347074, 2019; in the data active = z-score above about 3, passing the limit was not always enough;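 also: plate controls were vehicle for no effect and no enzyme for full effect; higher signal means more uncleaved substrate so more Dicer inhibition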
# Target sequence (Q9UPY3 whole entry, looked up): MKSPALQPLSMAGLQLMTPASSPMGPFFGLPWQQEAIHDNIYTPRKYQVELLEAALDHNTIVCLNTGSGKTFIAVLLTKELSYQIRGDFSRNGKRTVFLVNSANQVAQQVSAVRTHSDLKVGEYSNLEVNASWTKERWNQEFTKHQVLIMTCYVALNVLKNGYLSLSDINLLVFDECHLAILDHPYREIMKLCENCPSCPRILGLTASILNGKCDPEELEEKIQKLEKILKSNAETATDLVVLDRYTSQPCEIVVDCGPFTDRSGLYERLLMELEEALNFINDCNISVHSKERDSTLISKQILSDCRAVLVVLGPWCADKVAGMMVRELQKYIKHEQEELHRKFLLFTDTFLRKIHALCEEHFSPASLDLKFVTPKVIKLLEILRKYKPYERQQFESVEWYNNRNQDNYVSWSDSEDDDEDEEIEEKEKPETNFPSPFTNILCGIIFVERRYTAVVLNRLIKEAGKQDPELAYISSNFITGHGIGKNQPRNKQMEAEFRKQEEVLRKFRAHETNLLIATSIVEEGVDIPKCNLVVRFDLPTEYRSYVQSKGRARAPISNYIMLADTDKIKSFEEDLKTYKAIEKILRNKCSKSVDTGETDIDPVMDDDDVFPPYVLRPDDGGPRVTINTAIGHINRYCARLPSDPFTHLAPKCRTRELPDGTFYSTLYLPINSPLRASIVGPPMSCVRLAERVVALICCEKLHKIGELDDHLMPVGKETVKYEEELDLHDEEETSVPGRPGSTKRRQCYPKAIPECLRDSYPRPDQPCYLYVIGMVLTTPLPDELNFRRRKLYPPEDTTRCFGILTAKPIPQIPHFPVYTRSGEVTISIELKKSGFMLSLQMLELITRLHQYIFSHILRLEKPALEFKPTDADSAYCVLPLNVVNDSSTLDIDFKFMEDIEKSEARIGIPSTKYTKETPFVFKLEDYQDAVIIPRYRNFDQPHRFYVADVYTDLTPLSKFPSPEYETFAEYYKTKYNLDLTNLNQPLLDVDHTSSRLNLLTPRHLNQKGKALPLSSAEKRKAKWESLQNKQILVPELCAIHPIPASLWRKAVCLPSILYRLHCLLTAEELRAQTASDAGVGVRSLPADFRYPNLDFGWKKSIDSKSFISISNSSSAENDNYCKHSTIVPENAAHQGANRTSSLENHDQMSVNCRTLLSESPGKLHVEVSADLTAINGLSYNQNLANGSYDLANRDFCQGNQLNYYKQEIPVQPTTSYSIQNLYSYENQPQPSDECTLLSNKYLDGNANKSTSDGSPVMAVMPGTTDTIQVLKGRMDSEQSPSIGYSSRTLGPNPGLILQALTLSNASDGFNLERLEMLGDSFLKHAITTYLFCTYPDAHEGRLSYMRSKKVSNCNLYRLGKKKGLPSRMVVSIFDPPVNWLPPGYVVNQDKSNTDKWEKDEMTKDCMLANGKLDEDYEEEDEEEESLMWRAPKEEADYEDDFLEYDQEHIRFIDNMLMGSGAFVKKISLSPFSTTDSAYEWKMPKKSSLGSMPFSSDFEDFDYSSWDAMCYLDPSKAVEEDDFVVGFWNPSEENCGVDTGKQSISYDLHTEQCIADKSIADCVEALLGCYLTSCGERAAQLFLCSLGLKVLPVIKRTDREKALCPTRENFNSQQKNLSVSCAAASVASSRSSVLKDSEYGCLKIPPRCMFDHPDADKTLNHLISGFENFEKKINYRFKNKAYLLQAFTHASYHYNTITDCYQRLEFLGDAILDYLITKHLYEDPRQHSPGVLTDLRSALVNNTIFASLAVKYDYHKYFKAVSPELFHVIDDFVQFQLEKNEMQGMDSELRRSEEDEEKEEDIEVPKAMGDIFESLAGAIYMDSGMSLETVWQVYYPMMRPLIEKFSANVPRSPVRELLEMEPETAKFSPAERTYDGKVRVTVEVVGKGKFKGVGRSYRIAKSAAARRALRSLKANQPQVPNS
# * = called active by the depositor. Only a selection was taken, and hits are over-represented in it overall.
SMILES,Dicer inh
CN(CCCN1c2ccccc2CCc2ccccc21)CC(=O)c1ccc(Cl)cc1,-0.11
CCOc1ccccc1C(c1c(C)[nH][nH]c1=O)c1c(C)[nH][nH]c1=O,-6.8
CCOC(=O)COc1ccc2c(C)c(Cc3c(Cl)cccc3Cl)c(=O)oc2c1,3.32*
CC(C)CCN1Cc2ccccc2C1,5.12*
CCOC(=O)C1=C(C)Nc2ncnn2C1c1ccc(O)cc1 (stereo not given),0.47
CC(C)(C)OC(=O)C1C(=O)CC(C)(O)C(C(=O)OC(C)(C)C)C1c1ccc(F)cc1 (stereo not given),-1.51
Cc1cc(=O)n2c(n1)NC(=NCc1ccccc1)NC2c1cccnc1 (stereo not given),-0.85
Cc1ccc(C2CC(C(F)(F)F)n3ncc(C(=O)N(C)C4CCCCC4)c3N2)cc1 (stereo not given),-0.05
CCOC(=O)Cc1n[nH]c(=O)[nH]c1=O,-0.76
CN1C(=O)C2(/C(=C(/O)c3ccccc3)C(=O)C(=O)N2CC2CCCO2)c2ccccc21 (stereo not given),1.54
O=C1C(=O)N(Cc2ccc(CN3C(=O)C(=O)c4ccccc43)cc2)c2ccccc21,3.04*
CN(C)c1ccc(C2CC(=O)c3ccccc3N2)cc1 (stereo not given),2.42
Cc1ccsc1CNC(=O)CCC(=O)O,-1.55
Cc1ccc(/C(C#N)=C2C=C/C(=N\O)C(Cl)=C\2)cc1,2.57
Nc1c(-c2ccc(Cl)cc2)cnc2c(-c3ccccc3)cnn12,3.14*
Cc1ccc(S(=O)(=O)n2nc(-c3ccc(Cl)cc3)nc2N)cc1,3.18*
Cc1ccccc1Nc1nc(C2(C)CC(C(C)C)C(=O)O2)cs1 (stereo not given),-0.01
Cc1cc(C(F)(F)F)n2nc(-c3ccc(C(C)(C)C)cc3)cc2n1,-1.83
Cc1cc(NC(=O)C(C)C)cc(-c2nc3cc(Cl)ccc3o2)c1O,-1.32
Cc1cc(C)c2c(c1)-c1cc(C)nn1C(c1ccccc1O)N2 (stereo not given),-0.3
Cc1ccc2nc(C)cc(N3CCOCC3)c2c1,4.42*
Cc1nc(N)sc1-c1csc(Nc2ccc(Br)cc2)n1,-1.58
CCOC(=O)C1=C(C)N(C)C(=O)N(C)C1c1ccccc1 (stereo not given),0.62
O=C(Nc1ccccc1Sc1c(Cl)cncc1Cl)c1cccc(C(F)(F)F)c1,-1.2
Cc1ccsc1/C=C/NC(=O)Nc1ccc(F)cc1F,-0.14
SMILES,Dicer inh
C(/C=C/C=C/Nc1ccccc1)=Nc1ccccc1,0.52
CCCCSC1=C(C#N)C(=O)NC(c2ccc(O)c(OC)c2)S1 (stereo not given),3.11*
N#CCC(=O)c1cccc(C(F)(F)F)c1,-0.39
Cc1nc(SCC(=O)c2ccccc2)c(C#N)c(C)c1C,4.36*
CCOC(=O)c1nn(-c2ccc(C(C)(C)C)cc2)c(=O)c(C#N)c1C,-1.32
CCCN1CNc2c(c(=O)n(C)c(=O)n2C)C1,0.77
Cc1ccc(S(=O)(=O)Nc2cc(-c3ccc(C(C)(C)C)cc3)[nH]n2)cc1,-7.22
COc1ccc(Cc2nn3c(-c4ccccc4)nnc3s2)cc1,1.93
Cc1c(CN2CCOCC2)c(=O)n(-c2ccccc2)n1C,-0.01
ONC(=Nc1cc(Cl)cc(Cl)c1)c1ccccc1,3.02*
Cc1csc2sc(-c3ccnc(SCC(=O)NC(C)C)n3)c(C)c12,-0.72
CCOC(=O)c1sc2nc(C)cc(C)c2c1NC(=O)Nc1cccc(Cl)c1,0.39
COc1ccc(-c2[nH]c(SC)nc(=S)c2C#N)cc1,-2.03
CCN(CC)CCCC(C)Nc1nc(C)nc2cc(Cl)ccc12 (stereo not given),-0.22
Cc1ccc(S(=O)(=O)Nc2cc(C)c(O)c(Cl)c2)cc1,0.77
O=C1/C(=C/c2c(F)c(F)c(F)c(F)c2F)SC(=S)N1/N=C/c1ccc(Cl)cc1Cl,11.7*
Clc1ccc(CSc2ccc(-c3ccccn3)s2)cc1,-7.39
FC(F)(F)c1cc(-c2cccs2)nc2cc(-c3ccco3)nn12,3.54*
O=c1c(-c2ccccc2)coc2c(CN3CCCCC3)c(O)ccc12,0.61
CCOC(=O)C1=C(C)N=C2SC(C)C(=O)N2C1c1ccc(F)cc1 (stereo not given),0.97
O=C(Oc1nsnc1N1CCOCC1)N1CCOCC1,3.1*
CSC(=S)Nc1ccc(F)cc1F,0.63
Cc1ccc(N2C(=O)c3oc4ccccc4c(=O)c3C2c2ccc(O)cc2)nc1 (stereo not given),4.36*
CC(C)c1nn2c(=O)c(NC(=O)c3ccc(F)cc3)cnc2s1,-0.02
CCc1ccnc(NC(=O)Nc2c(Br)cc(C(C)C)cc2Br)c1,1.31
SMILES,Dicer inh
O=S1(=O)CC(N2CCCC2)c2ccccc21 (stereo not given),0.74
COc1ccc(-c2nc(-c3ccc(Br)cc3)no2)cc1OC,-0.38
O=S(=O)(c1cc(C(F)(F)F)cc(C(F)(F)F)c1)N1CCc2c([nH]c3ccccc23)C1C(F)(F)F (stereo not given),3.52*
COC(=O)C1=C(O)CSC1=Nc1ccc(F)cc1,5.11*
O=c1ccc([N+](=O)[O-])cn1C1CCCCO1 (stereo not given),0.99
Clc1ccc(/C=N/Nc2nc(-c3cc(-c4ccccc4)no3)cs2)cc1,-2.28
COc1ccccc1C1SCCN1S(=O)(=O)c1ccc(F)cc1 (stereo not given),1.78
CCOC(=O)/C(C)=N/Nc1ccc(F)cc1F,-0.65
Cc1nnc2c(Oc3ccc(Cl)cc3)nc3ccccc3n12,-1.43
O=C(CSc1nc2ccccc2nc1N1CCCCC1)N1CCN(c2ccccc2)CC1,4.92*
COC(=O)CO/N=C/c1ccc(Cl)cc1Cl,-0.09
CCCc1c(O)ccc2c(=O)cc(C(=O)OC)sc12,-0.58
CCOC(=O)c1sc2nc[nH]c(=O)c2c1C,4.15*
c1csc(-c2nc(-c3cc4ccccc4o3)cs2)c1,0.38
C#CCSc1nnnn1-c1ccc(C)cc1C,-0.94
Cc1cccc(C)c1-n1c(-c2ccncc2)n[nH]c1=S,-1.29
C#CCOC(=O)c1ccc(S(=O)(=O)N2CCOCC2)cc1,0.2
COC(=O)c1cncc(C(=O)OC)c1,-1.12
Nc1ccccc1SCC(O)COc1cccc(C(F)(F)F)n1 (stereo not given),2.67
Cc1ccc(-c2nc3cc(Cl)ccc3o2)cc1N,7.32
Cn1cccc1CNCC(O)C(F)(F)F (stereo not given),-0.06
O=[N+]([O-])c1cc(Cl)ccc1S(=O)(=O)c1ccc(Cl)cc1,0.62
CNC(=O)Sc1c(-c2ccc(Cl)cc2)nn(C(=O)NC)c1SC,-7.69
C(=C\c1ccc2c(c1)OCO2)/C1=NN(c2ccccc2)C(c2ccc3c(c2)OCO3)C1 (stereo not given),0.21
CCN1C(=O)C(NC(C)=O)c2cc(Cl)ccc21 (stereo not given),-0.2
SMILES,Dicer inh
Cc1cc(N)c(-n2c(-c3ccc(Cl)cc3)cn3c4c(=O)n(C)c(=O)n(C)c4nc23)cc1C,-1.25
O=C(O)c1cc(Cl)ccc1I,-1.49
CCCN1C(=O)C(O)(CC(=O)c2ccc3c(c2)OCO3)c2ccccc21 (stereo not given),1.55
CC(=O)NNC(=S)Nc1cccc(F)c1,-1.19
Cc1ccc2c(=O)c(C(=O)c3ccccc3Cl)coc2c1,3.81*
S=c1[nH]nc(NC2CCCCC2)s1,0.77
Nc1ccccc1SC1CC(=O)N(c2ccccc2Oc2ccc(Cl)cc2Cl)C1=O (stereo not given),1.14
COc1cc(Sc2ccc(Cl)cc2)ccc1[N+](=O)[O-],-0.52
CCc1ccc(C2CC(=O)Nc3nc(N)[nH]c(=O)c32)cc1 (stereo not given),-1.12
COc1ccc(-c2nnc(Nc3cccc(O)c3)c3ccccc23)cc1,3.91*
COC(=O)c1ccc(C(=O)OC)c(N2C(=O)CSCC2=O)c1,-2.58
CCc1nc(C)cn1S(=O)(=O)c1ccc(C2CCCCC2)cc1,1.94
CC(c1ccccc1)n1c(SCC(=O)c2ccc(F)cc2)n[nH]c1=O (stereo not given),0.42
Cc1ccc(-c2cnc(NCc3ccc(Br)cc3)n2C)cc1,3.32*
